From PubChem BioAssay AID1259343 (VanderVen Lab, College of Veterinary Medicine, Cornell …, 2017) come the findings set out here.

Hit rate of the full screen: of about 6,200 compounds, about 2,900 (47%) were called active. The set was probably picked from earlier hits. The list shows a part of the results. A number with no mark means an inactive call. Cut-off read from the data, not from the text of the source: active = inhibition above about 50%; inactive = the rest.

The assay in a line: Mycobacterium tuberculosis growth inhibition, primary screen (AID 1259343). Particulars: inhibition: at 10 µM, hits give high values; outcome: 10 uM.
`C=CCNC(=O)CSc1nnc(-c2cccs2)o1`: the inhibition is 99.4% (active).
The same measure for `Cc1cc(C)cc(Nc2nc(-c3ccc(F)cc3)cs2)c1`: 51.7% (active); for `CCNC(=O)CSc1nnc(-c2ccc(C)cc2)o1`: 93.8% (active); for `CNC(=S)Nc1ccc(Nc2ccccc2OC)cc1`: 72.1% (active).
For the compound `CN1CCc2c(sc(NC(=O)C(C)(C)C)c2-c2nc3ccccc3s2)C1`, the inhibition was 52.2% (active).
As to `CCCCCCCOc1ccc(C(C)=NOC)cc1`, the inhibition was 41.4%.
The same measure for `N#Cc1ccc(NC(=O)NCc2cccs2)cc1Cl`: 48.4%; for `COCc1[nH]n2c(=O)c(Cl)c(C)nc2c1-c1ccc(C)cc1`: 98.7% (active); for `Cc1cnc(C(=O)NCCc2ccccc2C)cn1`: 94.4% (active).
The same measure for `Cc1ccc(-c2csc(SCC(=O)NC(C)(C#N)C3CC3)n2)cc1` (stereo not drawn): 0.22%; for `CN(c1ccccc1)S(=O)(=O)c1cccc(NC(=O)C2CC2)c1`: 95% (active); for `NC(=O)c1cc(Cl)ccc1OCc1ccccc1Br`: 1.54%.
The same measure for `CC(C)c1ccc(O)c(NC(=S)NC(=O)c2cncc(Br)c2)c1`: 99.5% (active).
In the case of `CCOC(=O)C1(Cc2cccc(C(F)(F)F)c2)CCN(Cc2ccc(C#CCCO)cc2)CC1`, the inhibition is 51.2% (active).
As for `O=C1CCCCC1Sc1nn(-c2ccc(F)cc2)c(=S)s1` (stereo not drawn), the figure is 70.1% (active); as for `O=C(Nc1cccc(Cl)c1)Oc1ccccc1-c1ccccc1`, 17.6%.
In the case of `CC(=O)Nc1cccc(N=C2NN=C(C34CC5CC(CC(C5)C3)C4)CS2)c1`, the inhibition was 35.4%.
For `O=[N+]([O-])c1cccc(-c2n[nH]c(=S)o2)c1`, the inhibition is 91.4% (active).
As for `CC(OC(=O)c1ccc([N+](=O)[O-])o1)C(=O)Nc1ccccc1OC(F)F` (stereo not drawn), the inhibition was 101% (active).
The same measure for `Clc1ccccc1C1CCN(Cc2nc(-c3cccs3)no2)C1` (stereo not drawn): 96.1% (active).
As for `Cc1ccc(Cn2c(C)c(C(=O)Nc3ccc(C)cc3)sc2=O)cc1`, the figure is -16.4%; as for `Cc1cccc(Nc2nnc(-c3ccncc3)o2)c1`, -7.46%.
The same measure for `N#Cc1ccc(CSc2nnc(-c3ccccc3)o2)cc1`: -28.8%; for `O=C(CSc1ncnc2c1oc1ccccc12)Nc1ccc2c(c1)OCO2`: 47.2%.
`c1ccc(-c2noc(N3CCCCC3)c2CNCc2ccc3c(c2)OCO3)cc1`: the inhibition is 83.5% (active).
As for `N#Cc1cccc(OCCN2CCCc3cc(F)ccc32)c1`, the figure is 36.8%; as for `Clc1ccccc1CSc1nnc(-c2ccc3c(c2)OCO3)o1`, 1.82%.
As for `O=[N+]([O-])c1ccc2[nH]c(=S)sc2c1`, the figure is -16.1%.
`COc1ccc(OCc2cc(C(=O)NCc3cccc(F)c3)no2)c(Cl)c1`: the inhibition is 34.7%.
The same measure for `FC(F)(F)c1ccnn1-c1nc(-c2ccc(Br)cc2)cs1`: 16.4%; for `CCOc1ccc(NC(=O)N2CCC(Cc3ccc4c(c3)OCO4)CC2)cc1`: 64% (active).
The same measure for `Clc1ccc2c(Oc3cccc(Br)c3)ccnc2c1`: 0.33%.
As for `CN=c1scc(C)n1N=C(C)c1cccc(F)c1`, the figure is 15.2%; as for `CCCc1cc(=O)[nH]c(-n2nc(C)cc2NC(=O)c2ccc(OC)c(OC)c2)n1`, 102% (active).
Regarding `COc1cccc(C(=O)Nc2cc(C3CC3)nn2-c2nc(C)cc(=O)[nH]2)c1OC`, the inhibition was 99.8% (active).
As for `COc1ccccc1N1C(=O)CC(SC(N)=N/N=C(C)\C=C\c2ccc(N(C)C)cc2)C1=O` (stereo not drawn), the figure is -2.66%.
As for `CCCCCCNS(=O)(=O)c1ccc(Br)s1`, the figure is 78.5% (active); as for `O=c1[nH]c2c(Br)c(Br)c(Cl)cc2o1`, “inactive”.
For the compound `CCCCOC(=O)Nc1cc(C)c(Cl)cc1OC`, the inhibition is 45.3%.
For `O=C(C=Cc1ccco1)NC1CCCC1`, the inhibition was 25.8%.
As for `Clc1ccc(Cl)c(SCCc2ccccn2)c1`, the figure is 73.3% (active); as for `CC(CC(=O)Nc1ccccc1-c1nn[nH]n1)CC(C)(C)C` (stereo not drawn), -15.1%; as for `Cc1cc2n(c1)CCn1c(C)ccc1-2`, -18.7%.
As for `CSc1nnc(SCc2nc3sc(C(=O)O)c(C)c3c(=O)[nH]2)s1`, the figure is 80.8% (active).
The same measure for `COc1ccc(-n2nc([N+](=O)[O-])c(=NCCC3=CCCCC3)n2O)cc1`: 95.6% (active); for `Cc1cc(NC(=O)C(C)(C)Oc2ccc(Cl)cc2)n(-c2nc(C)c(C)c(=O)[nH]2)n1`: 100% (active).
With `Cc1ccc(C)c(Nc2nc(-c3ccc([N+](=O)[O-])cc3)cs2)c1`, the inhibition was 15.3%.
The same measure for `O=C(O)c1ccc2c(c1)C1C=CCC1C(c1ccc(Br)cc1)N2` (stereo not drawn): 66.8% (active).
Turning to `Fc1ccc(N2CCN(C[C@H]3CN4CC[C@H]3C[C@@H]4CNC(=S)Nc3ccc(-n4cccn4)cc3)CC2)cc1`, the inhibition is 95.6% (active).
As for `C/C(Cl)=C\COc1cc(C)nc2ccc(Br)cc12`, the figure is 99.8% (active).
As for `COc1ccc(NC(=O)c2csc(C)n2)cc1Cl`, the figure is -17.7%; as for `O=C(OCc1cc(-c2ccc(F)cc2F)on1)C1CC1`, 38.6%; as for `Cc1cc(=O)[nH]c(-n2nc(-c3cccs3)cc2N)n1`, -45.8%.
The same measure for `COC(=O)C(Cc1ccc(OCCn2c(=O)sc3cc(C(=O)c4ccccc4)ccc32)cc1)C(=O)OC`: 51.7% (active).
Turning to `O=S(N1CCc2ccccc2C1)C12CC3CC(CC(C3)C1)C2` (stereo not drawn), the inhibition was 80.3% (active).
As for `NC(=O)C1CCN(c2ccc(S(=O)(=O)C(F)(F)F)cc2)C1` (stereo not drawn), the figure is -74.6%; as for `CCCN(CC(=O)N(Cc1ccccc1)Cc1sccc1C)C(=O)Nc1ccc(C(=O)OCC)cc1`, 89.4% (active).
For `Cc1cccc2cc(C(=O)N3C[C@H]4CC=CC[C@H]4C3)oc12`, the inhibition is 72.4% (active).
The same measure for `Cc1nc(Cl)cc(NC(C)c2ccc(Cl)c(Cl)c2)n1` (stereo not drawn): 6.72%; for `CCCS(=O)(=O)N1CCc2[nH]c3ccc(F)cc3c2C1`: 22.7%.
As for `CCCC1CC(=O)CC(=O)C1`, the figure is -33.8%; as for `Cc1cc(C(C)(C)C)cc(C)c1CCN1CN(CCO)c2nc3ccccc3n2C1`, 66.6% (active); as for `Oc1ccc(Oc2ncc(Cl)cc2Cl)cc1`, 38.9%.
`C=CCN=c1scc(-c2ccc(C)cc2)n1N=Cc1ccc(F)cc1`: the inhibition is -4.92%.
Consider `C#CCN(CC=C)C(=O)c1cc(COc2cccc(C(F)(F)F)c2)on1`, for which the inhibition is 26.3%.
As for `COc1cccc(-c2ccc(NC(=O)C3CCCN(C(=O)c4cnsn4)C3)cc2)c1` (stereo not drawn), the inhibition entry was “inactive”.
The same measure for `COc1cccc(C=CC(=O)c2cccc(N3CCOCC3)c2)c1`: 44.4%.
As to `CN(C)c1c(Cl)cccc1NC(=O)c1cc(C2CC2)[nH]n1`, the inhibition was 19.5%.
As for `Cc1cc(=O)[nH]c(-n2nc(-c3cccs3)cc2NC(=O)c2ccco2)n1`, the figure is 99.9% (active); as for `N#Cc1ccc(/C=C/C(=O)N2CCN(Cc3ccc(Br)s3)CC2)cc1`, 28.6%; as for `Clc1cccc(C2C=C(c3ccc(-c4ccccc4)cc3)Nc3nnnn32)c1Cl` (stereo not drawn), 93.5% (active).
As for `COc1ccc(/C=C/C(=O)c2cc(O)ccc2O)cc1`, the figure is 97.6% (active).
The same measure for `O=C1/C(=C/c2cccs2)C(c2cccs2)Oc2ccccc21` (stereo not drawn): 33%; for `CNc1ccc(-c2ccc(CC#N)cc2)cn1`: 38.5%; for `CCCCN1C(=O)C(=Cc2cccnc2)SC1=Nc1ccc(OC)cc1`: 87.8% (active).
With `Fc1ccccc1-c1nnc(-c2ccc3c(c2)OCO3)o1`, the inhibition was -0.93%.
As for `COc1ccc(CC(=O)Nc2cc(C)nn2-c2nc3c(c(=O)[nH]2)CCC3)cc1OC`, the figure is 101% (active).
As for `NC(=O)CSc1ccc(-c2cccc(CN3CCOCC3)c2)cc1`, the figure is 54.4% (active).
As for `CN(CC(=O)Nc1ccc(Cl)cc1Cl)Cc1ccsc1`, the figure is 34.7%; as for `Cc1ccc(NC(=O)N(C)Cc2ccc(O)cc2)cc1F`, 59.5% (active).
For the compound `COc1ccc(C(N)c2csc(Nc3cc(Oc4ccccc4)ncn3)n2)cc1` (stereo not drawn), the inhibition was 58.8% (active).
The same measure for `C=C(C)CNC(=S)NN=CC1=CCC2CC1C2(C)C` (stereo not drawn): 23%; for `COc1cc(C(=O)Nc2cc(C3CC3)nn2-c2nc(C)c(C)c(=O)[nH]2)cc(OC)c1OC`: 100% (active); for `N#CC1(NC(=O)COc2ccc(C(=O)c3ccc(F)cc3)cc2)CCCCC1`: 99.2% (active).
As for `CCNC(=S)NN=C(C)c1cccs1`, the figure is 101% (active).
Regarding `O=C(NCCc1ccc(Br)s1)C1CCC1`, the inhibition is -26.3%.
As for `Cc1cc(NC(=O)c2cccc(C(F)(F)F)c2)n(-c2nc3c(c(=O)[nH]2)CCC3)n1`, the figure is 100% (active); as for `COc1ccc(CC2CCN(S(=O)(=O)c3ccc(Cl)cc3)CC2)cc1`, 56.9% (active); as for `c1ccc(Cn2cc(CN3CCN(c4ncccn4)CC3)c(-c3cc4ccccc4o3)n2)cc1`, “inactive”.
As for `O=C(O)c1cc(F)ccc1NS(=O)(=O)c1ccc(Cl)cc1`, the figure is 70% (active); as for `CC(Cc1ccccc1F)NCc1noc(-c2ccc3c(c2)OCO3)n1` (stereo not drawn), 59.5% (active); as for `O=S(=O)(Nc1c(F)cccc1Br)c1cc(Cl)cc(Cl)c1`, 87.1% (active).
As for `CCc1ccc(CN(C)C(=O)c2cc(COc3cncc(Cl)c3)on2)cc1`, the entry is “inactive”.
As to `Nc1ccc2oc(-c3cncc(Br)c3)nc2c1`, the inhibition is 7.61%.
The same measure for `Cc1ccc(-c2noc(-c3ccc(Br)o3)n2)cc1`: 55.7% (active); for `Cc1nc(-c2c[nH]c(C(=O)NC3CCC4CCCC4C3)c2)cs1` (stereo not drawn): 87.9% (active).
As for `CCC(Sc1ncnc2c1nnn2-c1ccc(F)cc1)C(=O)OC` (stereo not drawn), the figure is 42.6%; as for `CC(C)c1nc(CN(C)Cc2ccc3ccccc3n2)cs1`, 2.62%.
